Measured values as given in PubChem BioAssay (NCI).
Compounds without any hit were thinned out: in the full panel of roughly 83,000, 20% have a hit.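 For each line, cells grew in 96-well plates with the test compound present at a single concentration for 48 hours.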 Values without a mark were called inactive. Active and inactive are the calls of the source. How the source made its calls: active means growth percent below 10; inactive means the rest.

Tested on: HL-60(TB) leukemia
Assay: NCI-60 one-dose screen, 48 h (100 = growth as untreated, 0 = no growth, -100 = all killed)
Settings: 10 µM unless noted

SMILES | growth
CCNCCCn1c2c(c3cc(OC)c(OC)cc3c1=O)C(=O)c1cc3c(nc1-2)OCO3 | 55.1%
CCCCN1C(=O)/C(=C\C(=O)c2cc3ccccc3oc2=O)c2ccccc21 | 74.8%
Fc1ccc(/C=C/c2nc3ccccc3n3c(-c4ccc(Cl)cc4)nnc23)cc1 | 3.61% (active)
N/C(=N\c1nc2ccccc2s1)NC(=O)Nc1ccccc1F | -5.29% (active)
CCN1CCN(Cc2ccc(C(=O)Nc3cccc(-c4cn(-c5ccc6oc(=O)ccc6c5)nn4)c3)cc2C(F)(F)F)CC1 | 27.7%
O=C(NN1C(=O)/C(=C/C=C/c2ccc([N+](=O)[O-])o2)SC1=S)c1ccc(Cl)cc1 | -7.52% (active)
Cc1ccc(C(=O)Nc2cc(-n3ccnc3)cc(C(F)(F)F)c2)cc1-n1cc(-c2cnc3cccnn23)nn1 | 50.5%
CC1(c2cc3cc(Br)ccc3oc2=O)NC(=O)c2c(/C=C/C(=O)OC3CC4CCC3(C)C4(C)C)cccc2N1 (centres undefined) | 48.9%
COc1cc(CNC(=O)/C=C/c2ccc3c(c2)OCO3)ccc1OCc1cn(-c2cccc(C(F)(F)F)c2)nn1 | 69.7%
N#Cc1ccc(-c2nn(-c3ccc(C(=O)O)cc3)cc2CNc2ccc(Oc3ccccc3)cc2)cc1 | 34.4%
Cc1ccc(/C=C/C(=O)c2ccc(S(=O)(=O)NCCNc3nc(Nc4ccc(F)cc4)nc(N(C)C)n3)cc2)cc1 | 13.5%
O=C(c1ccc(Cl)cc1)c1ccc(OCCCN2CCN(c3ccncc3)CC2)cc1 | -3.36% (active)
COc1ccc(/C=C/C(=O)c2ccc(NC(=O)CN3C(=O)NC(C)(c4ccccc4)C3=O)cc2)cc1 (centres undefined) | 67.3%
O=C(Cn1c(-c2ccccc2)nc2ccccc21)N=Nc1c(O)[nH]c2ccc(Cl)cc12 | 57.2%
O=C(O)c1ccc(-c2ccc(/C=N/NC(=O)c3[nH]c4ccc(Br)cc4c3-c3ccccc3)s2)cc1 | -5.49% (active)
COc1ccc(C(=O)/C=C/c2ccc(Cl)c(C(F)(F)F)c2)cc1S(N)(=O)=O | 6.1% (active)
CC1(C)CC[C@]2(C(=O)Nc3ccccc3)CC[C@]3(C)C(=CCC4[C@@]5(C)C[C@@H](O)[C@H](O)[C@@](C)(CO)C5CC[C@]43C)C2C1 (some centres undefined) | 13.1%

SMILES | growth
COc1sc(/C=N/NC(=O)c2[nH]c3ccc(Br)cc3c2-c2ccccc2)cc1Br | -37.7% (active)
CN(C)c1nc(NCCNS(=O)(=O)c2ccc(C3=Nc4c(N)nc(N)nc4NC(c4ccc(F)cc4)C3)cc2)nc(Nc2ccc(F)cc2)n1 (centres undefined) | -25.1% (active)
COc1ccc2cc([C@H](C)C(=O)NCc3ccccc3)ccc2c1 | 5.91% (active)
CN(C)CCCc1ccc(Nc2cnn(C)c(=O)c2Cl)cc1 | 81%
COc1cccc(-c2ccc(/C=N/NC(=O)c3[nH]c4ccc(Br)cc4c3-c3ccccc3)s2)c1 | -28.2% (active)
Cn1cc(-c2cc(N)n3nc(-c4cn(C)c5ccccc45)cc3n2)c2cc(F)ccc21 | -20.1% (active)
O=C(CSc1nnc(-c2ccc(-c3nc4ccc(Cl)cc4[nH]3)cc2)o1)Nc1ccc(Br)cc1 | 29.7%
O=C1Nc2cc(Cl)ccc2/C1=C/c1cccc(OCc2ccc(Br)cc2F)c1 | -57.8% (active)
COc1ccc2[nH]cc(/C=N/Nc3ccc(Br)cn3)c2c1 | 5.34% (active)
C[C@H](NC(=O)c1ccc2c(-c3ccc(C(F)(F)F)cc3)cccc2c1)c1ccccn1 | 23%
Cn1cc(-c2cc3nc(-c4cn(C)c5ncc(Br)cc45)cc(N)n3n2)c2ccccc21 | -60.3% (active)
Cc1nc(Nc2nc(C)c3ccc(OCCN4CCOCC4)cc3n2)[nH]c(=O)c1C | 2.88% (active)
CCOC(=O)/C=C/c1cccc2c1C(=O)NC(C)(c1cc3cc(Br)ccc3oc1=O)N2 (centres undefined) | 27.3%
COc1ccc2cc([C@H](C)C(=O)N/N=C/c3ccc(Br)cc3)ccc2c1 | 91.3%
O=C(COc1ccc(NC(=O)Nc2ccc(Cl)c(Cl)c2)cc1)N=Nc1c(O)[nH]c2ccc(Cl)cc12 | -23% (active)
CN1C(=O)C2(C(C#N)=C(c3ccc(Cl)cc3)Nc3c2c(-c2ccccc2)nn3-c2ccccc2)c2ccccc21 (centres undefined) | 50.3%
COc1ccc(/C=C/c2nc3ccccc3n3c(-c4ccc(Cl)cc4)nnc23)cc1 | 71.8%
